PubChem BioAssay (NCATS)
Inconclusive results are not listed. A call without a number means that no potency is given here. Calls of active or inactive are those of the source. Calls follow the shape of the dose curve; as a rule, active = well fitted inhibition curve with a large enough effect; inconclusive = small, poorly fitted or top-dose-only effect; inactive = flat fitted curve, though single readings scatter.

System: CP297
Experiment: qHTS profiling for inhibitors of Plasmodium falciparum proliferation (AID 504749); also: nearly all actives have a fitted effect of over 60% in size
Settings: P. falciparum in erythrocytes, SYBR Green DNA, 72 h; series mostly up to 28.7 µM
In short: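 P. falciparum-infected erythrocytes (0.3% parasitemia, 2.5% hematocrit) incubated with compound 72 h at 37 C, 5% CO2. Parasite DNA detected by SYBR Green after lysis, overnight at room temperature; normalised to 0.29 uM artemisinin and DMSO.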
Potency is read from the fitted curve at half-maximal effect.

Row | SMILES | Potency
1 | CCCCCCCC/C=C\CCCCCCCC(=O)O | inactive
2 | CC(C)(C)C(=O)OCOC(=O)[C@@H]1N2C(=O)[C@@H](N=CN3CCCCCC3)[C@H]2SC1(C)C | inactive
3 | CCOC(C)=O | inactive
4 | CCCCCCC(O)C/C=C/CCCCCCCC(=O)O (stereo not drawn) | inactive
5 | CN1C(=O)CN2CCc3ccccc3C2c2cc(Cl)ccc21 (stereo not drawn) | inactive
6 | Cc1c(C)c2c(c(C)c1O)CC[C@@](C)(CCC[C@H](C)CCC[C@H](C)CCCC(C)C)O2 | inactive
7 | CC(C(=O)O)c1ccc(N2Cc3ccccc3C2=O)cc1 (stereo not drawn) | inactive
8 | COC(=O)[C@H]1[C@H]2C[C@@H]3c4[nH]c5ccccc5c4CCN3C[C@H]2C[C@@H](OC(=O)c2cc(OC)c(OC)c(OC)c2)[C@@H]1OC | 190 nM (active)
9 | O=S(=O)(O)O | inactive
10 | CC(C)N=c1cc2n(-c3ccc(Cl)cc3)c3ccccc3nc-2cc1Nc1ccc(Cl)cc1 | inactive
11 | O=S(=O)(O)c1ccc2c(N=Nc3ccc(S(=O)(=O)O)c4ccccc34)c(O)c(S(=O)(=O)O)cc2c1 | inactive
12 | C[C@]12CCC(=O)C=C1CC[C@@H]1[C@@H]2[C@@H](O)C[C@@]2(C)[C@H]1CC[C@]2(O)C(=O)COP(=O)(O)O | inactive
13 | CCN(CC)Cc1cc(Nc2ccnc3cc(Cl)ccc23)ccc1O | 90.7 nM (active)
